Source: PubChem BioAssay
This is a sample that favours compounds with a hit; in the whole collection about 11% have one here.
3T3 cytotox – cytotoxic compounds in NIH 3T3 cells; NIH 3T3 viability, CellTiter-Glo ATP luminescence, 48-72 h; Potency, µM (doses to about 96.7 µM), usual class: inhibitors; hit rate 4.3% among 94,000; also: nearly all actives have a fitted effect of over 55% in size
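Mouse fibroblast NIH 3T3 cells, 400 per well, received compound via pintool and were incubated for 48 or 72 hr prior to CellTiter-Glo ATP luminescence measurement.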
FLuc inh – blocks purified firefly luciferase enzyme activity. P08659. purified P. pyralis luciferase, luminescence, biochemical. Potency, µM (series often up to 115 µM), usual class: inhibitors. hit rate 2.5% among 76,000; also: nearly all actives have a fitted effect of over 65% in size
Target sequence (P08659 whole entry, looked up): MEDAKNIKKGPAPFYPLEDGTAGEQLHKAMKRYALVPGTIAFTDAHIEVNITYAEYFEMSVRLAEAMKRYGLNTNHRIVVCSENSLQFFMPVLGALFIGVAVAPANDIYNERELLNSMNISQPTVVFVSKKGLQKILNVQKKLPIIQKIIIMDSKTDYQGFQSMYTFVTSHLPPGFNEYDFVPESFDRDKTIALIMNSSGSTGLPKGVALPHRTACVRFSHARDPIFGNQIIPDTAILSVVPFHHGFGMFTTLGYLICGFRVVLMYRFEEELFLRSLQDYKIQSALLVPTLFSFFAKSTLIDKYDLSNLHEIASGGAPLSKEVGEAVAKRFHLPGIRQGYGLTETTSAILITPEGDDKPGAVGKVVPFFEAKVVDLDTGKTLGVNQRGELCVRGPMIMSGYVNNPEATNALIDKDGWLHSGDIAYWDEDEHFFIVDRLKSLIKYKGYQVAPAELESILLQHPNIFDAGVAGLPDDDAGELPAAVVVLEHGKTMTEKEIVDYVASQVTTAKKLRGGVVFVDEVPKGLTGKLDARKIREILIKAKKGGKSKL
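Cell-free enzyme assay, 10nM P. pyralis luciferase, luciferin and ATP each at 10uM. Inhibition profiled over a 6-point titration, read as luminescence.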
HEK293 tox – cytotoxic compounds in HEK 293 cells | hit rate 6.6% among 94,000 | Potency, µM (titrated, usually from 115 µM), most hits filed as inhibitors | HEK 293 viability, ATP luminescence (CellTiter-Glo), 48-72 h; also: nearly all actives have a fitted effect of over 60% in size
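Pintool-delivered compounds were incubated with HEK 293 cells (250 cells/well) at 37 degree Celsius for 48 or 72 hr. ATP-dependent luminescence (CellTiter-Glo) then reported remaining viable cells.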
hNpr1 antagonist – human Npr1 receptor antagonism; P16066; HEK293 hNpr1 GloSensor cGMP, ANP-stimulated luminescence; Potency, µM (titrated, usually from 46.3 µM), actives largely listed as inhibitors; hit rate 1.6% among 76,000; calls by dose curve; also: nearly all actives have a fitted effect of over 60% in size
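Compound pre-incubated 30 min at room temperature on GloSensor-loaded HEK293 cells stably carrying hNpr1 and the pGS-40F cGMP biosensor. Stimulation uses hNppA at 0.1 nM final; luminescence is taken at baseline and 20 min post-agonist.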
Large screens that a line does not name were inactive. Unless noted, calls follow the shape of the dose curve; as a rule, active = well fitted curve in the direction sought with a large enough effect; inconclusive = small, poorly fitted or top-dose-only effect, or another doubt; inactive = no such curve, though single readings can be large; an effect the other way counts as inactive or inconclusive.

Cn1cc(-c2cnc3[nH]cc(CC(=O)Nc4cccnc4)c3c2)cn1	3T3 cytotox inconclusive
COC(=O)[C@@H]1Cc2c([nH]c3ccccc23)[C@H]2C[C@H](NCCCn3ccnc3)C[C@@H](c3ccccc3F)N21	3T3 cytotox 5µM, HEK293 tox inconclusive
Cc1ccccc1C(=O)N1CCC2(CC1)C(=O)N(c1cccc(F)c1)C2c1ccccc1 (centres undefined)	3T3 cytotox 35µM, HEK293 tox 25µM (no result: FLuc inh, hNpr1 antagonist)
CCCOC1CCCN(C(=O)c2ccc3nc(-c4ccc(F)cc4)cn3c2)C1 (centres undefined)	HEK293 tox 25µM
COc1ccc(Nc2ncc(-c3cccnc3)c3c2OCC3)cc1	3T3 cytotox inconclusive, FLuc inh 13µM, HEK293 tox inconclusive
O=C(NCCc1cnc[nH]1)c1nc(-c2ccccc2)cc2[nH]ccc12	3T3 cytotox inconclusive, HEK293 tox inconclusive
COCCNC(=O)c1cnc2c(c1)N(Cc1ccccc1C(F)(F)F)CCC2	3T3 cytotox inconclusive, HEK293 tox inconclusive
COc1cc(CN2CCN(c3ncnc(C)c3C)CC2CCO)cc(OC)c1 (centres undefined)	HEK293 tox inconclusive
O=C(NCC(F)(F)F)C1CCN(Cc2ccccc2-c2cccnc2)CC1	none (no result: FLuc inh, hNpr1 antagonist)
COc1ccccc1N1CCCc2ncc(C(=O)N3CCC[C@@H]3c3ccc(F)cc3)cc21	3T3 cytotox 89µM, HEK293 tox inconclusive
O=C(NCc1ccc2c(c1)OCO2)c1ccc(-c2ccc(N3CCSCC3)nc2)cc1	3T3 cytotox inconclusive, FLuc inh inconclusive, HEK293 tox inconclusive
CC1Oc2ccc(NC(=O)c3cccs3)cc2CN(CCOc2ccccc2)C1=O (centres undefined)	3T3 cytotox inconclusive, HEK293 tox 40µM
CC(C)OC(=O)N(C)Cc1cccc(N2CCN(C(=O)c3c(Cl)cccc3Cl)CC2)c1F	3T3 cytotox inconclusive, HEK293 tox 35.5µM (no result: FLuc inh, hNpr1 antagonist)
COc1cccc(-c2ccc(C(=O)N3CCC(NC(=O)c4ccc(Cl)cc4)CC3)cc2)c1	none (no result: FLuc inh, hNpr1 antagonist)
Cc1ccc(-c2noc(CCCC(=O)N3CCC(c4nc(C(=O)N5CCCC5)c(C)o4)CC3)n2)cc1	3T3 cytotox inconclusive, HEK293 tox 35µM (no result: FLuc inh, hNpr1 antagonist)
O=C(Cc1c[nH]c2ncc(-c3ccccc3)cc12)NCCCn1ccnc1	3T3 cytotox inconclusive
O=C1[C@H]2CN(Cc3cccc(Cl)c3)C[C@H]2C(=O)N1CCN1CCc2ccccc2C1	3T3 cytotox inconclusive, HEK293 tox inconclusive
Cc1cc(C)cc(-c2ccc(CN3CCCC(NC(=O)C4CCCC4)C3)cc2)c1 (centres undefined)	none (no result: FLuc inh, hNpr1 antagonist)
CN(Cc1cccc(C(F)(F)F)c1)C(=O)Nc1ccc(Cl)cc1	3T3 cytotox 20µM, HEK293 tox 40µM
O=C1COCC2(CN1Cc1ccccc1)CN(C(=O)c1ccc(F)c(Cl)c1)C2	3T3 cytotox 89µM
CC1=C[C@@H](CO)[C@H](C(C)C)C[C@H]1CC(=O)NCc1ccc(C(F)(F)F)cc1	3T3 cytotox inconclusive, HEK293 tox 40µM
COc1ccccc1N1CCCc2ncc(C(=O)N3CCCC[C@@H]3Cc3ccccc3)cc21	3T3 cytotox inconclusive, HEK293 tox inconclusive
Cc1cn2nc(C(=O)NCc3ccc(C(F)(F)F)cc3)cc2c(N2CCCC2)n1	3T3 cytotox inconclusive, HEK293 tox 44.7µM
Cc1ccc(-c2cc(C(=O)N3CCOCC3)c3cnn(C)c3n2)cc1	none (no result: FLuc inh, hNpr1 antagonist)
COc1ccc(-c2nnc(C[C@@H]3C[C@@H](C(C)C)[C@H](CO)C=C3C)o2)cc1	3T3 cytotox inconclusive, HEK293 tox 40µM
O=C(O)COc1ccc(-c2nccc3c2C(=O)N(Cc2ccccc2)CC(COc2ccc(Cl)cc2)O3)cc1 (centres undefined)	3T3 cytotox inconclusive, FLuc inh 50µM
COc1cccc(C(=O)N2CCC(C(=O)N3CCC(N4Cc5cccn5C4=O)CC3)CC2)c1	3T3 cytotox inconclusive (no result: FLuc inh, hNpr1 antagonist)
Cc1nnc(-c2cc(-c3cccc(O)c3)ccn2)n1CCc1ccccc1	3T3 cytotox 100µM, HEK293 tox inconclusive
COC[C@H]1NC(=O)CC[C@H]1C(=O)N1CCN(c2cccc(OC)c2)CC1	none (no result: FLuc inh, hNpr1 antagonist)
COCC1CN(C2CCC2)CC12CCN(Cc1ccc(OC)c(OC)c1)CC2 (centres undefined)	3T3 cytotox inconclusive, HEK293 tox inconclusive
O=C(Nc1cccc(C(F)(F)F)c1)O[C@@H]1CO[C@H]2[C@@H]1OC[C@@H]2n1cc(-c2ccccn2)nn1	3T3 cytotox inconclusive, HEK293 tox 35.5µM, hNpr1 antagonist inconclusive
O=C(Cc1cccc(Cl)c1)N1CCCC(c2nn(-c3ccccc3)c(=O)[nH]2)C1 (centres undefined)	3T3 cytotox inconclusive, HEK293 tox 45µM
